ADAM17 inh = ADAM17 inhibition, QFRET primary screen | P78536 | recombinant ADAM17, EDANS/DABCYL FRET peptide cleavage | inhibition, % at 6.95 µM | hit rate 0.83% among 370,000 | AID 720648;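 active = inhibition above the mean of compounds lying between control limits plus 3 SD, set per campaign, cut at about 8.5% in these data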;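 note: 0% = DMSO-only wells as the low control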
Target sequence (P78536 215-824 limits assumed): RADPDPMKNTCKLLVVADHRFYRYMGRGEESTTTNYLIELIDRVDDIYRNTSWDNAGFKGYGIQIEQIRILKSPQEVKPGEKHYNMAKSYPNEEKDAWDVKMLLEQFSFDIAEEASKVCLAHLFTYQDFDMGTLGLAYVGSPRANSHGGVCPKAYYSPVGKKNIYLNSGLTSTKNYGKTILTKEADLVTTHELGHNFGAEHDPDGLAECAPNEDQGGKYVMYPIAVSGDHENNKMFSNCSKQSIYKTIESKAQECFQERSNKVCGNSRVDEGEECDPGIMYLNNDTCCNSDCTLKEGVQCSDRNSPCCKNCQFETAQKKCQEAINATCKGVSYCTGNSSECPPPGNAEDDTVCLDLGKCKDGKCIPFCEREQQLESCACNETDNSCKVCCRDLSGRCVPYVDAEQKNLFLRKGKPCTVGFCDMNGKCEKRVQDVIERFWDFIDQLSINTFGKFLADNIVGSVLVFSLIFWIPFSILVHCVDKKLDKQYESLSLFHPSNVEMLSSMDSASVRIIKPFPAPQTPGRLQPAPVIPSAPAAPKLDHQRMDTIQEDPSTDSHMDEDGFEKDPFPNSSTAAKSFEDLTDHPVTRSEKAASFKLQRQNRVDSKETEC
AHR activator = human AHR activation | activation, % at 5 µM | AID 2796 | AHR-responsive luciferase reporter cells, luminescence | hit rate 2.5% among 320,000; in the data active = activation above about 47%;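 note: 0% = vehicle wells and 100% = reference agonist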
ADAM10 inh = ADAM10 inhibition, QFRET primary screen; O14672; recombinant ADAM10, EDANS/DABCYL FRET peptide cleavage, 3 h; inhibition, % at 7 µM; hit rate 0.62% among 370,000; AID 720582;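 active = inhibition above a per-campaign cutoff equal to the mean of compounds falling between control-based bounds plus 3 SD, cut at about 20% in these data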;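 note: 0% = DMSO wells while the 100% control is not disclosed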
KLK7 zymogen act = activates the human kallikrein-7 zymogen | activation, % at 7 µM | purified proKLK7, EDANS-DABCYL substrate fluorescence; 100% is mature enzyme control, 0% vehicle | AID 652039 | hit rate 0.9% among 370,000;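 active = activation above the mean of all tested compounds plus 3 SD, computed per campaign excluding outliers beyond control limits, cut at about 13% in these data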
NR3A LBD binder = modulates the human NR3A ligand-binding domain. Tm shift relative to glycine control, % at 25 µM. hit rate 2.5% among 340,000. NR3A LBD differential scanning fluorimetry, Tm shift; 0% = protein alone, 100% = glycine-bound protein. AID 1259313;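 active = melting temperature shift of at least 10% of the positive control shift, at one fixed dose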
rCAG RNA binder = molecules binding r(CAG) RNA repeats; r(CAG) RNA repeat, TO-PRO-1 dye displacement fluorescence; inhibition, % at 3 µM; hit rate 1.3% among 370,000; AID 651821;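 active = inhibition above the plate cutoff, the mean of all test compounds on that plate plus 3 SD, cut at about 35% in these data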;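 note: 0% = DMSO alone and 100% = 100 µM mitoxantrone as full dye displacement; higher means more dye released from RNA so lower well fluorescence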
* hit, by the source's call; i = inactive; · = no result shown. Shown are actives, neighbours in structure and some others; about 7% of the full set was active somewhere.

SMILES	ADAM17 inh	AHR activator	ADAM10 inh	KLK7 zymogen act	NR3A LBD binder	rCAG RNA binder
Cc1ccc(NCC(=O)N/N=C\c2cccc(O)c2)cc1	2.9	65.1*	5.7	0.1	0.9	2.6
CCCCNc1nnc(SCC(=O)c2c[nH]c3ccccc23)s1	1.4	57.4*	3.5	0.0	8.3	8.5
CC1=NN(c2ccccc2)C(=O)/C1=C/c1ccc(-c2ccc(C)c(C(=O)O)c2)o1	-1.4	0.4	-5.6	-0.3	10.5*	4.2
COc1ccc(-c2cncc3nccn23)cc1OC	-25.4	·	-126.8	1.0	·	2.2
Cc1ccccc1NC(=O)c1ccc(Cl)c(NC(=O)c2ccncc2)c1	-1.4	48.5*	8.7	0.1	-4.5	-0.6
CCc1ccc(CCNC(=O)OCCCN2CCC3(CCC(C)CC3)C2=O)cc1 (configuration not stated)	0.0	·	4.2	0.4	·	-0.4
C[C@H](CO)NC(=O)c1[nH]cnc1C(=O)Nc1cccc(Cl)c1	2.1	·	0.5	0.0	·	1.8
COc1ccc2nc(NC(=O)CSc3nnc4n3C(C)(C)Cc3ccccc3-4)sc2c1	4.3	-1.5	5.5	-0.7	10.1*	1.9
Cc1cccc(Nc2nc(N)nc(-c3oc4ccccc4c3C)n2)c1	-68.2	-6.5	-192.9	-5.0	3.9	12.2
CCOc1ccccc1NC(=O)CSc1nnc(CNC(=O)c2cc(OC)c(OC)c(OC)c2)o1	-1.7	0.5	1.5	-1.1	2.3	-4.2
C/C(=N\NC(=O)c1cccc(N/N=C(\C)c2ccncc2)c1)c1ccncc1	1.7	66.7*	11.0	-0.1	-15.1	3.7
COc1ccc(C2(C(=O)O)CCCC2)cc1	5.6	2.2	9.1	-0.2	11.2*	2.9
O=C(Nc1ccc(NC(=O)c2ccco2)c(Cl)c1)c1ccc2c(c1)OCCO2	-4.7	28.9	-4.9	0.4	31.2*	7.5
NC(=O)CC1(CC(=O)O)CCCCC1	-5.5	1.5	-2.2	0.4	12.7*	-2.2
N#CC1=C(SCC(N)=O)NC2=C(C(=O)c3ccccc32)C1c1ccc(Cl)cc1 (configuration not stated)	-3.6	1.1	-2.4	3.5	18.0*	20.8
COc1ccc(S(=O)(=O)Nc2ccc3c(c2)C(=O)N([C@H](C)CO)C[C@H](C)[C@@H](CN(C)C(=O)Nc2ccc(F)cc2)OCCCC[C@H](C)O3)cc1	-0.5	·	-1.4	0.2	·	10.1
O=C1CC(c2ccccc2)CC(=O)C1Sc1ccc(Cl)cc1 (configuration not stated)	-3.0	-1.0	-11.7	0.1	14.8*	6.7
COC(=O)c1ccc(NC(=O)COc2ccc(S(=O)(=O)NC(C)(C)C)cc2)cc1	-1.3	8.8	-4.2	-0.2	-17.5	-1.4
Nc1n[nH]c(N)c1N=Nc1ccc(Cl)cc1Cl	4.6	-6.5	11.0	0.1	20.1*	7.0
O=[N+]([O-])c1ccccc1CSc1nc2ccccc2o1	5.5	48.3*	11.2	0.1	-0.1	7.2
O=C(Oc1ccccc1-c1csnn1)c1cccs1	0.4	9.2	-12.5	-0.1	-2.1	-3.0
CN(C)c1ccc(C(CNC(=O)c2ccc(-c3ccccc3)cc2)N2CCOCC2)cc1 (configuration not stated)	-4.5	1.0	-0.3	-0.1	·	-0.7
CCCCOc1ccc(-c2nnn(CC(=O)NCCc3c[nH]c4ccccc34)n2)cc1	6.1	3.3	15.7	0.0	16.7*	4.9
O=C(Nc1nc2ncccn2c1-c1ccc(C(F)(F)F)cc1)c1ccc(F)cc1	-54.4	·	-176.1	3.5	·	0.6
COc1ccc(/C=N/Nc2nncc3ccccc23)cc1	0.1	47.7*	0.1	0.4	-4.9	1.2
SMILES	ADAM17 inh	AHR activator	ADAM10 inh	KLK7 zymogen act	NR3A LBD binder	rCAG RNA binder
CC(=O)c1ccc(NC(=S)NC(=O)/C=C/c2ccco2)cc1	-0.7	5.5	-1.0	-0.5	-3.4	21.1
COCCn1cnc2c(c1=O)c1nc3ccccc3nc1n2/N=C/c1ccc(OC)c(OC)c1	-4.3	-2.6	-5.1	0.3	-0.1	1.5
CCOc1ccc2nc(NC(=S)NCc3ccccc3)sc2c1	1.7	-7.5	-2.2	0.2	18.6*	7.4
CCOC(=O)CN1CCC(c2cc(-c3ccc(Cl)cc3)n[nH]2)CC1	-5.3	13.6	4.5	4.2	0.0	-12.2
CCn1c2ccccc2c2cc(NC(=O)CSc3nnc(-c4ccccc4OC)n3N)ccc21	1.0	57.0*	7.1	0.4	-7.4	6.8
CCc1ccc(NC(=O)CSc2nc3ccsc3c(=O)n2CCCCCC(=O)O)cc1	-2.9	-0.3	-5.8	-0.3	-2.6	1.1
CC1=NN(c2ccccc2)C(=O)/C1=C/c1ccc(Cl)cc1	3.9	·	24.7*	0.1	3.5	24.8
COc1ccccc1NC(=O)Cc1cccs1	-3.0	4.6	-0.2	0.2	0.1	-0.1
Oc1cccc(Nc2nc(-c3ccccc3Cl)nc3ccccc23)c1	-2.3	13.4	-8.0	1.3	17.3*	4.8
O=C(/C=C/c1ccccc1F)c1cccc([N+](=O)[O-])c1	0.4	57.6*	0.1	0.0	18.8*	9.0
O=C(CCCN1C(=O)/C(=C/c2cccs2)SC1=S)Nc1cccc(C(=O)O)c1	-3.8	1.9	2.4	-0.2	-1.9	5.1
O=C(NC(CC1=CCCCC1)c1ccc2ccccc2c1)C(F)(F)F (configuration not stated)	0.8	·	6.0	-0.1	·	1.1
O=C1CCC(NC(=O)Cc2ccccc2)C(=O)N1 (configuration not stated)	-4.2	·	-11.4	-0.4	·	1.4
COC(=O)C1(C(=O)OC)NOC2C(=O)N(c3ccc(Cl)cc3Cl)C(=O)C21 (configuration not stated)	11.3*	0.4	11.8	0.1	-0.5	27.3
O=C(NCCN1CCC(Cc2ccccc2)CC1)C1CCCN(S(=O)(=O)c2ccccc2[N+](=O)[O-])C1 (configuration not stated)	-2.6	·	-2.4	0.1	·	0.2
COc1cc2c(cc1NC(=O)Nc1ccc(F)cc1)oc1ccccc12	-6.4	66.0*	-7.6	0.0	185.5*	7.0
Cc1ccc(-c2csc3nc4cc(C(=O)NC5CCC(O)CC5)ccc4c(=O)n23)cc1 (configuration not stated)	-38.7	5.3	-143.5	-11.2	3.5	4.6
COc1ccc(NS(=O)(=O)c2cc(NC(=O)[C@@H](NC(=O)c3ccccc3)C(C)C)ccc2C)cc1	-0.9	0.2	5.1	0.2	13.1*	7.2
NC(=O)c1c(NC(=O)C2c3ccccc3Oc3ccccc32)sc2c1CCCCC2	-1.7	2.8	-9.1	0.8	-4.5	14.1
Cc1ccccc1NC(=O)OC1CC2CC1[C@H]1CCCCN1[C@H]2Cc1ccccc1 (some centres not stated)	-2.1	·	-8.5	-0.7	·	2.5
Nc1cc(Cl)nc(N/N=C/c2ccc([N+](=O)[O-])cc2)n1	5.2	4.5	3.4	0.5	20.6*	4.1
C=CCN1C(=O)c2n[nH]c(COC)c2C1c1ccc(F)cc1 (configuration not stated)	-5.2	·	-5.9	-0.2	·	-1.3
Cc1cc2n(n1)SC(Nc1cc(Cl)ccc1Cl)N2 (configuration not stated)	2.1	62.9*	17.9	0.6	-6.2	3.3
CC(=O)Nc1cccc(-c2csc(Nc3ccc(Cl)cn3)n2)c1	1.7	10.8	2.0	-1.2	13.9*	10.4
